For seven compounds, growth results are on record in PubChem BioAssay (NCI).

Each structure is given as a SMILES string. Several values for one entry are separate records, joined by “and”; a condition that tells them apart may be missing. Identical values can stand only once. Compounds without any hit were thinned out: in the full panel of roughly 83,000, 20% have a hit.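 Single-dose data. Exposure time 48 hours. Values below 10 considered active.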 Unmarked numbers belong to inactive results. Activity calls are given as the source filed them.

Some test systems named below: NCI-H23 lung; NCI-H226 lung; NCI-H322M lung; HOP-62 NSCLC; NCI-H460 lung; HOP-92 NSCLC; NCI-H522 lung; A549/ATCC NSCLC; 786-0 renal; COLO 205 colon; DU-145 prostate; K-562 leukemia; MALME-3M melanoma; MDA-MB-231 breast; RXF 393 renal; SF-268 CNS; SF-295 CNS; SF-539 CNS; UACC-257 melanoma; M14 melanoma.
Holding throughout (test): NCI-60 one-dose screen, 48 h (100 = growth as untreated, 0 = no growth, -100 = all killed)
Common to all, as to conditions: 10 µM unless noted

For `CC[C@H](C)[C@H](NC(=O)[C@H]1CCCCN1C)C(=O)N(C)[C@H](C[C@@H](OC(C)=O)c1cccc(C(=O)N[C@@H](Cc2ccccc2)C[C@H](C)C(=O)OC)n1)C(C)C`, the growth in the assay on NCI-H23 lung was 22.4%; with NCI-H226 lung, 23.3%; in the assay with NCI-H322M lung, 40.3%; in the assay with HOP-62 NSCLC, 3.61% (active); in the assay with NCI-H460 lung, 7.06% (active); in the assay with HOP-92 NSCLC, -0.87% (active). Also, the growth is -11.6% (active) in the assay on NCI-H522 lung; 10.5% in the assay with A549/ATCC NSCLC; 14.5% in the assay on 786-0 renal; -71.6% (active) in the assay with COLO 205 colon; 2.8% (active) with DU-145 prostate; 5.5% (active) with K-562 leukemia. Moreover, the growth with MALME-3M melanoma is 66.7%; in the assay with MDA-MB-231 breast it was 2.42% (active); in the assay on RXF 393 renal, 13.1%; in the assay on SF-268 CNS, 13.9%; with SF-295 CNS, 2.21% (active); in the assay on SF-539 CNS, -14% (active). The growth with UACC-257 melanoma was 47.6%; in the assay on M14 melanoma, -8.11% (active).

With `COc1ccc(N(CC(=O)NCCC[Te]c2ccccc2)C(=O)c2ccccc2)cc1`, the growth in the assay on NCI-H23 lung was 0.588% (active); in the assay on NCI-H226 lung, 52.7%; in the assay with NCI-H322M lung, 4.82% (active); in the assay on HOP-62 NSCLC, 15.8%; with NCI-H460 lung it was -1.52% (active); in the assay with HOP-92 NSCLC, -9.19% (active). In addition, the growth was -9.72% (active) in the assay on NCI-H522 lung; 2.78% (active) with A549/ATCC NSCLC; 75.3% with 786-0 renal; 89.2% in the assay with COLO 205 colon; 66.6% in the assay with DU-145 prostate; 56.1% with K-562 leukemia. In addition, the growth is 129% with MALME-3M melanoma; 14.2% in the assay on MDA-MB-231 breast; 133% with RXF 393 renal; 39.2% with SF-268 CNS; -7.61% (active) in the assay with SF-295 CNS; 31.4% with SF-539 CNS. The values for the growth in the assay with UACC-257 melanoma and with M14 melanoma were 95.4% and 32.1%, respectively.

For `C[C@]12C[C@H](c3ccoc3)OC(=O)[C@H]1CC[C@@]1(C)[C@@H]2[C@H]2C=C[C@]1(O)C(=O)O2`, the growth in the assay with NCI-H23 lung is 102%; in the assay on NCI-H226 lung, 101%; in the assay on NCI-H322M lung, 79.1%; with HOP-62 NSCLC, 104%; in the assay on NCI-H460 lung it was 108%; with HOP-92 NSCLC it was 81.3%. Moreover, the growth in the assay on NCI-H522 lung is 68.1%; with A549/ATCC NSCLC it was 84.5%; with 786-0 renal, 91.9%; in the assay with COLO 205 colon, 104%; in the assay on DU-145 prostate it was 109%; in the assay with K-562 leukemia it was 76.9%. Moreover, the growth in the assay with MALME-3M melanoma is 101%; in the assay with MDA-MB-231 breast it was 102%; in the assay with RXF 393 renal, 102%; with SF-268 CNS it was 98.3%; with SF-295 CNS it was 91.1%; with SF-539 CNS, 92.4%. In addition, the growth in the assay with UACC-257 melanoma is 86.2%; in the assay on M14 melanoma it was 87.6%.

For the compound `O=[P+](O)c1cccnc1`, the growth in the assay on NCI-H23 lung was 103%; in the assay with NCI-H226 lung, 105%; in the assay on NCI-H322M lung, 94.9%; with HOP-62 NSCLC, 90.3%; in the assay on NCI-H460 lung, 107%; in the assay with HOP-92 NSCLC it was 109%. Further, the growth in the assay with NCI-H522 lung was 75.7%; in the assay with A549/ATCC NSCLC, 101%; in the assay with 786-0 renal, 98.2%; with COLO 205 colon, 102%; in the assay with DU-145 prostate, 114%; with K-562 leukemia, 99.1%. The growth in the assay on MALME-3M melanoma is 106%; with MDA-MB-231 breast, 107%; in the assay on RXF 393 renal, 114%; in the assay with SF-268 CNS, 98.2%; in the assay on SF-295 CNS it was 103%; in the assay on SF-539 CNS, 105%. The growth with UACC-257 melanoma is 104%; in the assay on M14 melanoma, 106%.

As to `CCOP(=O)(NC)OCC`, the growth with NCI-H23 lung is 95.6%; in the assay on NCI-H226 lung, 94.3%; in the assay with NCI-H322M lung it was 122%; with HOP-62 NSCLC, 90.8%; with NCI-H460 lung, 104%; with HOP-92 NSCLC it was 74.5%. The growth in the assay with NCI-H522 lung is 112%; in the assay with A549/ATCC NSCLC it was 114%; in the assay on 786-0 renal, 92.1%; with COLO 205 colon, 117%; with DU-145 prostate, 112%; with K-562 leukemia, 120%. The growth in the assay with MALME-3M melanoma was 121%; with MDA-MB-231 breast it was 104%; with RXF 393 renal it was 118%; in the assay on SF-268 CNS, 98.7%; with SF-295 CNS, 129%; in the assay with SF-539 CNS it was 101%. The growth with UACC-257 melanoma is 121%; with M14 melanoma, 94.8%.

As to `Cc1nc2ccccc2c(=O)n1-c1ccccc1F`, the growth is 100% in the assay on NCI-H23 lung; 96.6% with NCI-H226 lung; 111% in the assay on NCI-H322M lung; 81.6% with HOP-62 NSCLC; 105% in the assay on NCI-H460 lung; 87.5% with HOP-92 NSCLC. Besides, the growth is 88.1% in the assay with NCI-H522 lung; 76.2% in the assay on A549/ATCC NSCLC; 103% in the assay with 786-0 renal; 98.3% with COLO 205 colon; 109% with DU-145 prostate; 104% in the assay on K-562 leukemia. Further, the growth in the assay on MALME-3M melanoma was 112%; with MDA-MB-231 breast it was 107%; in the assay with RXF 393 renal, 96.5%; with SF-268 CNS, 100%; in the assay on SF-295 CNS, 98.3%; with SF-539 CNS, 95.4%. Moreover, the growth in the assay on UACC-257 melanoma was 77%; in the assay on M14 melanoma, 99.4%.

Take `CCCC1CCCCC12C(=O)NC(=O)NC2=O` (stereo not given): the growth in the assay with NCI-H23 lung is 97.2% and 101%; in the assay on NCI-H226 lung, 91.1%; with NCI-H322M lung, 105% and 94.3%; in the assay with HOP-62 NSCLC, 107%; with NCI-H460 lung it was 101% and 109%; with HOP-92 NSCLC, 103%. The growth in the assay on NCI-H522 lung is 95.5% and 89.7%; in the assay with A549/ATCC NSCLC, 104% and 98.2%; with 786-0 renal, 102% and 96.6%; in the assay on COLO 205 colon, 104% and 110%; with DU-145 prostate, 104% and 109%; with K-562 leukemia, 101%. Also, the growth in the assay with MALME-3M melanoma is 86.4% and 112%; in the assay on MDA-MB-231 breast it was 89.3% and 120%; in the assay on RXF 393 renal, 104% and 110%; in the assay with SF-268 CNS, 105% and 102%; in the assay on SF-295 CNS it was 95.5% and 108%; in the assay on SF-539 CNS it was 97.1% and 111%. The growth was 103% and 94.1% in the assay on UACC-257 melanoma; 96.4% and 96.9% with M14 melanoma.
